# Shown are actives, neighbours in structure and some others; about 19% of the full set was active somewhere.
# TDP1 cell noCPT: qHTS for Inhibitors of human tyrosyl-DNA phosphodiesterase 1 (TDP1): qHTS in cells in absence of CPT; Potency, µM (titrated, usually from 46.2 µM), for inactives: at the top dose activity change, negative = growth inhibition, usual class: inhibitors; AID 686978, 2013; DT40 Tdp1-/- hTDP1 cells, no CPT, ATP luminescence, 48 h; 420,000 tested, 15% active; note: potency is the fitted concentration of half-maximal effect; nearly all actives have a fitted effect of over 55% in size
#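 Compound effects on proliferation are scored in DT40 Tdp1-/-;hTDP1 cells in the absence of CPT. ATP levels (CellTiter-Glo luminescence) are recorded after a ≥48 hr, 37 °C incubation.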
# uPA surface inh: qHTS for Inhibitors of Cell Surface uPA Generation; 330,000 tested, 0.31% active; Potency, µM (titrated, usually from 38.3 µM), for the others: top-dose activity change, negative = inhibition, usual class: inhibitors; AID 540303, 2011; cell surface uPA generation assay, qHTS; active = well fitted inhibition curve with a large enough effect; inconclusive = small, poorly fitted or top-dose-only effect; inactive = no such curve, though single readings can be large or run the other way; tested in mouse RAW 264.7 cells; note: potency is the fitted concentration of half-maximal effect; nearly all actives have a fitted effect of over 55% in size
# IL1B secr inh: qHTS for Inhibitors of Inflammasome Signaling: IL-1-beta AlphaLISA Primary Screen | THP-1 LPS/ATP IL-1B secretion, AlphaLISA, 16 h; hits give low values | activity change, % at 57.5 µM | 360,000 tested, 4.7% active | AID 743279, 2014; in the data active = activity change below about -50%; inconclusive = mostly about -30% to -49%
#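 Secreted IL-1B measured by AlphaLISA bead assay after 16 h compound exposure of THP-1 cells; compounds (final up to 57.5 uM) added 1 h before LPS (250 ng/mL) and ATP (1.25 mM) stimulation; lower signal means less secretion.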
# TDP1 cell CPT: qHTS for Inhibitors of human tyrosyl-DNA phosphodiesterase 1 (TDP1): qHTS in cells in presence of CPT | Potency, µM (highest dose often 46.2 µM), without a hit: at the highest dose activity change, negative = growth inhibition, most hits filed as inhibitors | chicken DT40 Tdp1-/-;hTDP1 cells + 20 nM CPT, ATP luminescence, 48 h | 420,000 tested, 12% active | AID 686979, 2013; note: potency is the fitted concentration of half-maximal effect; nearly all actives have a fitted effect of over 55% in size
#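 Cell growth measured by CellTiter-Glo luminescence after a minimum 48 h, 37 C compound exposure with 20 nM CPT in Tdp1-knockout DT40 cells stably expressing hTDP1, seeded 400/well; qHTS titration format.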
# HT1080-NT tox: qHTS for induction of synthetic lethality in tumor cells producing 2HG: qHTS for the HT-1080-NT fibrosarcoma cell line; HT-1080-NT fibrosarcoma viability, CellTiter-Glo ATP luminescence, 48 h; 360,000 tested, 1.6% active; Potency, µM (doses to about 46.1 µM), for the others: at the highest dose activity, negative = less viability, most hits filed as cytotoxic;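 note: NT is the 2HG producing partner of a matched IDH1 knockdown line; potency is the fitted concentration of half-maximal effect; 0% = DMSO-treated cells and -100% = media-only wells without cells; nearly all actives have a fitted effect of over 55% in size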
#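 HT-1080-NT fibrosarcoma cells (2HG-overproducing), 750 cells/well in RPMI with 5% FBS, dosed after 2 h and incubated 48 h at 37C. CellTiter-Glo luminescence normalized to DMSO and no-cell wells; concentration-response curves fitted and classed.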
# HT1080 IDH1KD tx: qHTS for induction of synthetic lethality in tumor cells producing 2HG: qHTS for the HT-1080-IDH1KD cell line | HT-1080 IDH1 knockdown viability, ATP luminescence, 48 h | Potency, µM (titrated, usually from 46.1 µM), for inactives: at the top dose activity, negative = toxicity, hits mostly cytotoxic | 360,000 tested, 2% active | AID 686971, 2013;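 note: potency is the fitted concentration of half-maximal effect; 0% = DMSO wells and -100% = cell-free medium wells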
#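 Assay cells: HT-1080 with IDH1 knockdown, 750 per well, RPMI/5% FBS. Exposure: 48 h at 37 °C following 2 h pre-incubation. Read: CellTiter-Glo luminescence; fitted concentration-response, curve class assigned.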
# * marks the source's active call; other numbers are inactive results; ? = inconclusive; nt = no result shown; [ ] = remark or other dose. Unless noted, calls come from the whole dose curve; as a rule, active = well fitted curve in the direction sought with a large enough effect; inconclusive = small, poorly fitted or top-dose-only effect, or another doubt; inactive = no such curve, though single readings can be large; an effect the other way counts as inactive or inconclusive. Unless noted, % is set by controls: 0 for no effect and ±100 for the full control effect.
SMILES,TDP1 cell noCPT,uPA surface inh,IL1B secr inh,TDP1 cell CPT,HT1080-NT tox,HT1080 IDH1KD tx
C/C(=N\NC(=O)c1cc(C)nc2ccccc12)c1cccc(Cl)c1,-19%,-8%,-21,-26%,-16%,-22%
Cc1ccc(Nc2nc(N)nc(CN3CCN(Cc4ccc5c(c4)OCO5)CC3)n2)cc1C,18µM*,-1%,-74*,?,?,?
Cc1nn(Cc2ccc(F)cc2)c(C)c1NC(=O)c1cc(-c2ccc3c(c2)OCO3)on1,13µM*,nt,7,?,?,2%
CCn1cc(CNC(=O)c2ccc(OC3CCN(Cc4ccccn4)CC3)cc2)cn1,?,6%,49,?,-10%,-13%
Cc1nn(C)c(C)c1S(=O)(=O)N1CCCC(C(=O)NC2CCCCCC2)C1 (stereo not given),?,-12%,31,18µM*,3%,2%
Cc1ccc(S(=O)(=O)NCCC2=CCCCC2)cc1,-26%,4%,-29,-8%,4%,-7%
O=C(NC1CC1)c1sc2cc(Cl)ccc2c1Cl,12µM*,-5%,-6,?,7%,6%
CC(C)(C)N1CC(c2nc3ccccc3n2CCOc2ccccc2)CC1=O (stereo not given),?,-8%,-19,?,-3%,-5%
CN1/C(=C\C(=O)c2cncc(Br)c2)C(C)(C)c2ccccc21,2.6µM*,-7%,-51*,3.7µM*,-13%,-20%
O=C(CN1CCOCC1)N(c1ccccc1)c1ccc2ccccc2c1,?,-2%,-6,-19%,3%,4%
CN(C)c1ccc(/C=C(/C(=O)c2ccc(Cl)cc2Cl)n2cncn2)cc1,23µM*,-11%,-10,23µM*,?,?
NC(=NC1C2CC3CC(C2)CC1C3)Nc1ccc(I)cc1 (stereo not given),3.7µM*,nt,nt,4.1µM*,nt,nt
CCN(CC)S(=O)(=O)c1cc(NC(=O)CSc2nccn2C)ccc1C,-11%,-2%,15,7%,12%,4%
O=c1c2ccccc2sc2nc(CCl)nn12,?,6%,13,?,6.5µM*,4.6µM*
CCc1nnc(SCc2nc(-c3ccccc3Cl)oc2C)c2cc3sc(C)cc3n12,-27%,nt,nt,?,nt,nt
Cc1ccc([C@H]2C[C@H](n3cc(-c4ccc(F)cc4)nn3)[C@@H](O)CN2C(=O)c2cccs2)cc1,?,nt,-51*,5%,12%,11%
COc1cc(Nc2nc3ccc(Cl)cc3nc2-n2nc(C)cc2C)cc(OC)c1,8%,nt,nt,0%,nt,nt
Cc1cccc(C)c1NC(=O)C(c1ccccc1)N1CCC(c2ccccc2)CC1 (stereo not given),15µM*,nt,0,?,-5%,8%
CC(=O)Nc1ccc(/C(C)=N/Nc2nc(N3CCOCC3)nc(N3CCOCC3)n2)cc1,15µM*,-4%,-9,?,3%,5%
COc1ccccc1Cc1c(-c2ccco2)nc2ccc(Br)cn12,21µM*,nt,-5,10µM*,?,?
COc1cc(CNC[C@H]2O[C@@H](n3ccc(N)nc3=O)[C@H](O)[C@@H]2O)ccc1OCc1ccc(C)cc1,-11%,nt,-18,-1%,-2%,4%
Cc1ccc(S(=O)(=O)N2CCCCC2)cc1NC(=O)c1ccc(=O)[nH]c1,-9%,nt,2,0%,0%,2%
CC1(C)CC(=Cc2ccccc2[N+](=O)[O-])C(=O)c2ccccc21,16µM*,nt,-13,-30%,-6%,2%
Cc1sc(NC(=O)c2ccco2)c(C(c2ccncc2)N2CCOCC2)c1C (stereo not given),?,7%,18,-27%,7%,-12%
CN(c1cccc(NS(=O)(=O)c2cccs2)c1)S(C)(=O)=O,-21%,2%,2,-16%,5%,4%
SMILES,TDP1 cell noCPT,uPA surface inh,IL1B secr inh,TDP1 cell CPT,HT1080-NT tox,HT1080 IDH1KD tx
CS(=O)(=O)Nc1cccc(-c2ccc3ncnc(Nc4ccccc4)c3c2)c1,21µM*,nt,nt,?,nt,nt
CSCCC(C(=O)Nc1c(C)cccc1C)N1CCN(c2ccc(F)cc2)CC1 (stereo not given),21µM*,nt,9,?,15%,-5%
COc1ccc2nc(-c3ccccc3)nc(SC)c2c1,-16%,-19%,42,-10%,-1%,-5%
COc1ccc(CC(N)c2csc(NC(=O)Nc3cc(OC)ccc3OC)n2)cc1 (stereo not given),5.8µM*,nt,0,5.2µM*,?,?
CCC(=O)NC1Cc2ccccc2C(c2ccccc2)C1 (stereo not given),?,nt,nt,-29%,nt,nt
CCC(=O)Nc1ccc(S(=O)(=O)Nc2cccc(C)c2)cc1OC,12µM*,nt,33,?,?,?
CCOc1ccccc1NC(=O)N1CCN(S(=O)(=O)c2ccc3c(ccn3C)c2)CC1,-27%,nt,nt,-16%,nt,nt
O=C(c1ccco1)N1CCN(c2ncnc3scc(-c4ccccc4)c23)CC1,16µM*,4%,1,16µM*,7.3µM*,10µM*
COCCCn1c(=O)c2ccccc2n(CC(=O)N2CCCc3ccccc32)c1=O,?,7%,7,26µM*,-2%,-6%
COC(=O)CCc1sc(Nc2ccccc2)nc1-c1ccc(OC)cc1,16µM*,1%,-22,?,-2%,-2%
C=CCn1c(-c2ccc(OC)cc2)nc2ccccc21,9.2µM*,-7%,-7,18µM*,-18%,-15%
CCn1c(C)c(C)c2cc(C(=O)NCc3ccc(OC(C)C)cc3)ccc21,-73%,nt,nt,?,nt,nt
CCOc1ccccc1CNC(=O)C1CCN(C(=O)N2CC(CC)Oc3ccc(C)cc32)CC1 (stereo not given),18µM*,nt,nt,13µM*,nt,nt

# Compound activity: PubChem BioAssay, National Center for Advancing Translational Sciences (NCATS)
